Only a selection was taken, and hits are over-represented in it overall.
ERK EGF block – inhibitors of EGF-stimulated ERK signaling pathway. HEK293-V1b, EGF-stimulated phospho-ERK AlphaScreen. Potency, µM (doses to about 11.5 µM), without a hit: at the highest dose activity change, negative = inhibition, most hits filed as inhibitors. 0.41% of 130,000 active. AID 1454;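 further: plate controls were stimulated vehicle wells for no effect and unstimulated vehicle basal for full effect; nearly all actives have a fitted effect of over 55% in size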
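After overnight plating in 1% FBS, HEK293-V1b cells received test compound for half an hour, then a 5 min pulse of EGF (25 nM); ERK phosphorylation in lysates was read by bead-based AlphaScreen.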
NPSR antag – neuropeptide S receptor (human) antagonism, cAMP; Q6W5P4; CHO-NPSR cells, cAMP TR-FRET, antagonist mode; Potency, µM (doses to about 38.3 µM), without a hit: at the top dose activity change, negative = inhibition, actives largely listed as inhibitors; 1% of 220,000 active; AID 1461; further: nearly all actives have a fitted effect of over 50% in size
Target sequence (Q6W5P4 whole entry, looked up): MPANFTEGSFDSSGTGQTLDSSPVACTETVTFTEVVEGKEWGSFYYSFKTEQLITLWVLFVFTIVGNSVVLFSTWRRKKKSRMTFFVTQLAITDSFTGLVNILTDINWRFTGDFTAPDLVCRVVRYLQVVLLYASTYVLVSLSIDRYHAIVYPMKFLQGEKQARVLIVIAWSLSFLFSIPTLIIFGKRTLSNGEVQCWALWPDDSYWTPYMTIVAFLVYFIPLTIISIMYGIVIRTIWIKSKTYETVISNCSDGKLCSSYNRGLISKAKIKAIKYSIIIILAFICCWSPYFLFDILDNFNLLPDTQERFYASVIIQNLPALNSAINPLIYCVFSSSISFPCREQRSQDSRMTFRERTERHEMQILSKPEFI
* marks the source's active call; other numbers are inactive results; ? = inconclusive; . = no result given; ! = not active in a repeat; [ ] = remark or other dose. The call rests on the fitted dose curve; in most records, active means well fitted curve in the direction sought with a large enough effect; inconclusive means small, poorly fitted or top-dose-only effect, or another doubt; inactive means no such curve, though single readings can be large; an effect the other way counts as inactive or inconclusive. Unless noted, on the % scale 0 is the no-effect control and ±100 the full control effect; potency means the concentration at half of the fitted maximal effect.

SMILES | ERK EGF block | NPSR antag
Cc1cc(C)cc(C(=O)NC(CC(N)=O)c2ccc(NC3CCCCC3)c([N+](=O)[O-])c2)c1 (stereo not drawn) | -15%[57.5 µM] | 8%
CS(=O)(=O)c1nc(-c2ccco2)cc(C(F)(F)F)n1 | . | 10µM*
CC(=O)c1c(C)n(CCO)c2ccc(O)cc12 | . | -10%[46.1 µM]
S=c1[nH]ncn2c1cc1oc3ccccc3c12 | -5% | 10µM*
COc1ccc(-n2c(=O)c3ccccc3n(CC(=O)NC3CCCCC3)c2=O)cc1 | . | 2%[46.1 µM]
COc1ccc(NC(=O)CSc2cc(C)ccc2C)cn1 | -5% | -19%
Cc1ccccc1-c1cc(Nc2ccc(F)cc2)ncn1 | 24% | .
Cc1sc2ncnc(SCC(=O)c3ccc4c(c3)OCCO4)c2c1-c1ccccc1 | 7% | -4%
COC(=O)c1cccc(NC(=O)/C=C/c2ccc([N+](=O)[O-])cc2)c1 | ? | -5%
COc1ccc(N2CCC(CNC(=S)Nc3ccc(C)cc3C)C2)cc1 (stereo not drawn) | 14µM* | -49%
CCOC(=O)c1cnc(-n2nc(C)cc2C)nc1N1CCOCC1 | . | -23%[46.1 µM]
CN(c1ccccc1)c1nc(N)c([N+](=O)[O-])c(N2CCCCC2)n1 | 2%[57.5 µM] | 52%
COc1ccc(O[C@H]2C=C[C@@H](c3ccccc3)O[C@@H]2COC(=O)CC/C(C)=N/O[C@@H](C)CN2CCCCc3nc(C)c(C)cc32)cc1 | 1% | 16µM*
Nc1nc(NCCCN2CCOCC2)nc(Nc2ccccc2F)c1[N+](=O)[O-] | 4%[57.5 µM] | 0%[7.67 µM]
CCO[C@@H]1OC(C(=O)NCc2ccccc2)=C[C@H](c2ccc(C(F)(F)F)cc2)[C@H]1CCCO | -20%[57.5 µM] | ?
O=C(Nc1nc(-c2ccc(F)cc2)cs1)c1ccc(N2C(=O)CCC2=O)cc1 | ? | -16%
COc1ccc2[nH]c3c(NCCC4=CCCCC4)ncnc3c2c1 | 20µM* | -57%
CCn1c(=O)n(CCOC)c(=O)c2c3c(sc21)CCCC3 | 2% | -10%[46.1 µM]
CCC(=O)OCC(=O)[C@@]1(OC(=O)CC)[C@H](C)C[C@@H]2[C@@H]3[C@H]([C@@H](O)C[C@@]21C)[C@]1(C)C=CC(=O)C=C1C[C@@H]3Cl | 9%[25.7 µM] | .
N#Cc1c(-c2ccco2)nc(SCc2ccc(F)cc2)[nH]c1=O | . | 7.9µM*
CCOc1ccc(/C=C/[N+](=O)[O-])c2ccccc12 | . | 10µM*
CCN(CC)CCCN1C(=O)c2oc3ccccc3c(=O)c2C1c1cccs1 (stereo not drawn) | . | 0%[46.1 µM]
CCOc1ccc(CCNC(=O)C(CCC(N)=O)NC(=O)OCc2ccccc2)cc1OCC (stereo not drawn) | -5% | 6%
COc1ccccc1/C=C/C(C)=O | -7% | 8%
CCN=C(NC#N)SCc1c(F)cccc1Cl | 3% | 3%
SMILES | ERK EGF block | NPSR antag
Cc1sc2nc(C3CC3)nc(NCCNS(C)(=O)=O)c2c1C | . | 0%[7.67 µM]
CC(C)(C)c1nn2cnnc2n(/N=C/c2ccc(O)cc2)c1=O | -6% | ?
NC(=O)c1nn(CC(=O)Nc2ccc3c(c2)OCO3)cc1[N+](=O)[O-] | -4% | 9%
O=[N+]([O-])c1ccc2c(c1)ncn2-c1ccccc1 | 9% | -5%
c1ccc(-c2nc(CSc3n[nH]c(-c4cccs4)n3)cs2)cc1 | . | -7%[46.1 µM]
Cc1ccc(-n2c(O)c(C=Nc3ccccc3-c3n[nH]c(=S)[nH]c3=O)c3ccccc3c2=O)cc1C | 14% | 1.3µM*
COc1cc(C(=O)Nc2nc(-c3ccc(Cl)cc3)c(C)s2)ccc1OCC(=O)Nc1ccc(F)cc1 | . | 4µM*
NS(=O)(=O)c1ccc(CCNC(=O)c2cc(-c3ccc(Br)cc3)nc3ccccc23)cc1 | 4% | -34%
CC(=NCCN1CCN(C(C)=C2C(=O)c3ccccc3C2=O)CC1)C1=C(O)CC(C)(C)CC1=O | -15% | 8%
Cc1nc2c(c(=O)n1CCC1=CCCCC1)c1nc3ccccc3nc1n2/N=C/c1ccco1 | . | 10µM*
CC(C)N1C(=O)S/C(=C/c2ccc(Sc3nc4ccccc4[nH]3)o2)C1=O | ? | -5%
On1onc2c3cc(-c4ccccc4)nc3ccc21 | . | 13µM*
COc1ccc2nc3cc(Cl)ccc3c(Nc3cc(C(C)C)c(O)cc3C)c2c1 | 18µM* | ?
CC(C)SCCCOc1ccc(C(C)(C)C)cc1 | . | -7%[46.1 µM]
O=C1CC(NNC(=O)c2cccc(F)c2)C(=O)N1 (stereo not drawn) | 3%[57.5 µM] | -15%
CCCCCS(=O)(=O)CCCCCCCCCCn1c(-c2ccc(O)cc2)c(C)c2cc(O)ccc21 | 14µM* | .
O=C(Nc1ccc(Cl)cc1)/C(=C/c1cccc(O)c1)c1nc2ccccc2s1 | 2% | 10µM*
O=C1CN(/N=C\c2ccc([N+](=O)[O-])o2)C(=O)N1 | 3%[25.7 µM] | .
COc1cc(C2C(C(=O)c3ccc(C)o3)=C(O)C(=O)N2c2cc(C)on2)ccc1O (stereo not drawn) | . | -8%[46.1 µM]
CN(C1=C(N2CCCCC2)C(=O)c2ccccc2C1=O)c1ccccc1 | . | 13µM*
CCC(/C=C1\Sc2ccc(OC)cc2N1CCO)=C\c1sc2ccc(OC)cc2[n+]1CCO | 14µM* | 10µM*
Cc1ccc2nc(-c3cccnc3)cc(C(=O)N3CCN(c4ccc([N+](=O)[O-])cc4)CC3)c2c1 | -1% | 5µM*
Cc1ccc(-n2ncc(Br)c(Br)c2=O)cc1 | -11% | ?
Cn1ncc(N=Cc2ccc([N+](=O)[O-])cc2)c1C(=O)N1CCOCC1 | . | 6%[46.1 µM]
Cc1cc[n+](-c2ccccc2)c2ccccc12 | 9% | 10%
SMILES | ERK EGF block | NPSR antag
C=CCNC(=O)c1ccc(Sc2ccc(C)cc2)c([N+](=O)[O-])c1 | . | -26%[46.1 µM]
O=C(NC(Nc1nc2ccc([N+](=O)[O-])cc2s1)(C(F)(F)F)C(F)(F)F)c1cccnc1 | 10% | -32%
COc1cc(NS(=O)(=O)c2ccc(NC(=S)NC(=O)/C=C/c3ccc(F)cc3)cc2)ncn1 | -3%[57.5 µM] | 31%[7.67 µM]
O=C(Nc1cc(SCCO)cc([N+](=O)[O-])c1)c1ccc(Br)o1 | -7% | 9%
Cc1ccc2c(c1)c1ccc3c(c1n2C)C(=O)C=CC3=O | ? | 7.9µM*
OCCN1CCN(c2nc(NCc3ccco3)c3ccccc3n2)CC1 | 2% | 23%[46.1 µM]
CC1Cc2ccccc2N1C(=O)Cn1cnc2ccccc21 (stereo not drawn) | 0% | 9%
CSc1cccc(NC(=S)N(CCCN2CCCC2)Cc2cccs2)c1 | 6% | -23%
COCCNC(=S)Nc1cc(OC)c(OC)cc1C#N | -2% | -11%
CC1(C)CC(CC(=O)O)(c2ccccc2)CCO1 (stereo not drawn) | . | -25%[46.1 µM]
O=C1c2sc3nc4ccccc4n3c2C(=O)N1c1ccccc1Cl | . | 10µM*
CC(=O)Nc1nc(-c2ccc([N+](=O)[O-])cc2)cs1 | -6% | -5%
C=CCn1c(SCCN2C(=O)c3ccccc3C2=O)nc2scc(-c3ccccc3)c2c1=O | . | 13µM*
COc1ccc(OCC(O)CNC(=O)Nc2cccc3ccccc23)cc1 (stereo not drawn) | -10%[57.5 µM] | 2%[7.67 µM]
CCN(CC)c1ccc(/C=N\N2CCN(Cc3ccc(C)cc3)CC2)cc1 | ? | -17%
Clc1ccc(-c2ncc3ccccn23)cc1 | 32µM* | 41%
Cc1ccc(S(=O)(=O)NCCCN2CCOCC2)c(C)c1 | . | -11%[46.1 µM]
Cc1ccc(C(=O)NCCSc2ccccc2)cc1S(=O)(=O)Nc1ccccc1 | . | -21%[46.1 µM]
CC1CCC/C=C/C(=O)c2c(O)cc(O)cc2CC(=O)O1 (stereo not drawn) | -14%[57.5 µM] | 5µM*
CCCCCCCCCCC[C@@H](C[C@@H]1OC(=O)[C@H]1CCCCCC)OC(=O)[C@H](CC(C)C)NC=O | 5%[57.5 µM] | 3%

Screening data (PubChem)
